The source of these data is PubChem BioAssay (NCATS).

Records with an inconclusive call do not appear. Values without a mark were called inactive. Calls of active or inactive are those of the source. Calls follow the shape of the dose curve; as a rule, active = well fitted cell-killing curve with a large enough effect; inconclusive = small, poorly fitted or top-dose-only effect, or effect the other way; inactive = no such curve, though single readings can be large or run the other way.
Potency is read from the fitted curve at half-maximal effect.

A short description of the test: Viability qHTS for spleen associated tyrosine kinase inhibitor (SYKi) drug resistant MV4-11 cells (AID 1963824). Also: nearly all actives have a fitted effect of over 35% in size. The following applies: SYKi-resistant MV4-11 viability, CellTiter-Glo, 72 h; series mostly up to 45 µM; viability, % of control: at the top concentration. The method, boiled down:
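SYK-inhibitor-resistant MV4-11 AML cells were seeded at 500 per well onto compound and cultured 72 hours (37 °C, 5% CO2). CellTiter-Glo was then added, and after 10 min at room temperature, luminescence gave viability.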
A general note: In qHTS, concentration-response curves come from the screen itself.
`N#Cc1ccc2c(c1)CCN(CCC1CCC(NC(=O)c3ccnc4ccccc34)CC1)C2` (stereo not given): the Potency is 10.3 µM (active).

As to `COC(=O)C1=CO[C@@H](O[C@@H]2O[C@H](CO)[C@@H](O)[C@H](O)[C@H]2O)[C@@H]2C(CO)=CC[C@]12O`, the “viability, % of control” value was 97.3% [at 17.3 µM].

Regarding `O=S(=O)(/N=C/c1c(O)ccc2ccccc12)c1cccs1`, the “viability, % of control” value is 86.6%.

Turning to `Cc1ccc(NS(=O)(=O)c2cc3c(cc2Cl)CCC(=O)N3)cc1Cl`, the Potency was 9.2 µM (active).

Turning to `COc1ccc(/C=C/C(=O)O[C@@H]2[C@@H](O[C@@H]3O[C@H](CO)[C@@H](O)[C@H](O)[C@H]3O)[C@@H](O)[C@H](O[C@H]3C4C=CO[C@@H](O[C@@H]5O[C@H](CO)[C@@H](O)[C@H](O)[C@H]5O)C4[C@@]4(CO)O[C@@H]34)O[C@H]2C)cc1` (stereo not given in full), the viability, % of control is 104% [at 9.25 µM].

Consider `COc1cccc(NCCC2(c3ccccc3)CC(C)(C)OC(C)(C)C2)c1`, for which the “viability, % of control” value is 102%.

With `CCCCC(CC)CN=C(N)NC(N)=NCCCCCCN=C(N)NC(N)=NCC(CC)CCCC` (stereo not given), the Potency was 2.66 µM (active).

With `CCS(=O)(=O)N(Cc1cccnc1)c1cccc(-c2ccc(C#N)cc2)c1`, the Potency is 20.6 µM (active).

Regarding `CC(C)(O)/C=C/C(=O)[C@](C)(O)[C@H]1[C@H](O)C[C@@]2(C)[C@@H]3CC=C4[C@@H](C[C@H](O[C@@H]5O[C@H](CO)[C@@H](O)[C@H](O)[C@H]5O)C(=O)C4(C)C)[C@]3(C)C(=O)C[C@]12C`, the Potency is 6.11 µM (active).

With `C=C1C(=O)OC2CC(COC(=O)C(C)C)=C(C(C)CCCOC(C)=O)[C@@H](OC(C)=O)C12` (stereo not given in full), the Potency was 8.93 µM (active).

In the case of `[2H]C([2H])(Nc1nc(-c2ccccc2C([2H])(C([2H])([2H])[2H])C([2H])([2H])[2H])ncc1C)c1ccc(-n2ccnn2)cc1`, the Potency is 11.8 µM (active).

Turning to `COc1cc(O)c(C(=O)CCc2ccc(O)cc2)c(O[C@@H]2O[C@H](CO)[C@@H](O)[C@H](O)[C@H]2O)c1`, the Potency is 11.2 µM (active).

As to `CC(NCCC(c1ccccc1)c1ccccc1)c1ccccc1` (stereo not given), the Potency was 10.6 µM (active).

Turning to `CC(C)n1nc(Cc2cccc3ccccc23)c2c(N)ncnc21`, the Potency was 8.2 µM (active).

Consider `O=c1[nH]ccc2nc(-c3ccc(CN4CCC(c5nc(-c6ccccn6)n[nH]5)CC4)cc3)c(-c3ccccc3)cc12`, for which the Potency was 9.2 µM (active).

With `CCn1c(=O)n([C@H]2CCCN(c3nccc(-c4cc5ccccc5o4)n3)C2)c2ccccc21`, the Potency was 23.1 µM (active).

Take `NC(N)=NC(=O)c1cnn(-c2cccc3ncccc23)c1C1CC1`: the Potency is 3.26 µM (active).

Consider `CCCSc1nc(NC2CC2c2ccc(F)c(F)c2)c2nnn(C3CC(OCCO)C(O)C3O)c2n1` (stereo not given), for which the Potency is 20.6 µM (active).

With `OCC(CO)(CO)NCC(O)Cn1c2ccc(Cl)cc2c2cc(Cl)ccc21` (stereo not given), the Potency is 11.6 µM (active).

As for `CC[C@@H](C)[C@@H]1OC2(C=C[C@H]1C)C[C@@H]1C[C@H](C/C=C(\C)[C@H](O[C@H]3C[C@H](OC)[C@H](O[C@H]4C[C@H](OC)[C@H](NC(C)=O)[C@H](C)O4)[C@H](C)O3)[C@H](C)/C=C/C=C3\CO[C@H]4[C@H](O)C(C)=C[C@@H](C(=O)O1)[C@@]34O)O2` (stereo not given in full), the Potency is 2.27 µM (active).

For `C[C@@]1(O)[C@H](O)[C@@H](CO)O[C@H]1n1ccc(N)nc1=O`, the Potency is 13 µM (active).

For the compound `COC1C2=C(COC2=O)C2(C)CCCC(C)(CO)C2C1OC(=O)c1ccccc1` (stereo not given), the “viability, % of control” value was 74.6% [at 17.3 µM].

For `C=C1C[C@@]23CCC4[C@@](C)(CCC[C@@]4(C)C(=O)OC)C2CC[C@@H]1C3` (stereo not given in full), the Potency was 6.4 µM (active).

Consider `O=C1NC(Cc2c[nH]c3ccccc23)C(=O)NC1Cc1c[nH]c2ccccc12` (stereo not given), for which the “viability, % of control” value was 79.4%.

As for `Cc1cc(C)cc(Oc2ccc(CNC(=O)[C@H](C)N)cc2C)c1`, the Potency was 16.6 µM (active).

As for `Fc1ccc(-c2nc(C3CCNCC3)sc2-c2ccnc(NC3CC3)n2)cc1`, the Potency is 11.6 µM (active).

`CO[C@H]1C[C@@H]2CC[C@@H](C)[C@@](O)(O2)C(=O)C(=O)N2CCCC[C@H]2C(=O)O[C@H]([C@H](C)C[C@@H]2CC[C@@H](OP(C)(C)=O)[C@H](OC)C2)CC(=O)[C@H](C)/C=C(\C)[C@@H](O)[C@@H](OC)C(=O)[C@H](C)C[C@H](C)/C=C/C=C/C=C/1C`: the Potency is 3.72 µM (active).

Take `N#Cc1ccc(COc2ccc(-c3cccc4nc(NC(=O)C5CC5)nn34)cc2)cn1`: the Potency was 0.651 µM (active).

Regarding `Cc1cccc(C)c1OCc1cc(C(=O)N2CCC(c3ccncc3)CC2)no1`, the Potency is 9.2 µM (active).

In the case of `Cc1ccccc1-n1c([C@H](C)Nc2nc(N)nc3nc[nH]c23)nc2cccc(C)c2c1=O`, the Potency was 2.91 µM (active).

On to `Cc1occc(=O)c1O[C@@H]1O[C@H](CO)[C@@H](O)[C@H](O)[C@H]1O`, for which the “viability, % of control” value was 100%.

Consider `O=C1Nc2ccccc2C(O)(c2ccccc2)C1O` (stereo not given), for which the “viability, % of control” value was 53.4%.

For `Cc1cc(C)c2nc(-c3ccccn3)cc(C(=O)Nc3ccc(S(=O)(=O)Nc4onc(C)c4C)cc3)c2c1`, the Potency was 25.9 µM (active).

As to `NC(=O)N1CCC(CC(=O)N2CCC(C3c4ncc(Br)cc4CCc4cc(Cl)cc(Br)c43)CC2)CC1` (stereo not given), the Potency is 2.06 µM (active).

In the case of `Fc1ccc2c(CCNCc3cccc(OCC(F)(F)C(F)F)c3)c[nH]c2c1`, the Potency is 16.4 µM (active).

As for `COc1cc2nc(N3CCN(C)CC3)nc(NC3CCN(Cc4ccccc4)CC3)c2cc1OC`, the Potency is 3.26 µM (active).

As to `COC(=O)C1=COC(O[C@@H]2O[C@H](CO)[C@@H](O)[C@H](O)[C@H]2O)[C@H]2[C@@H]1[C@H](OC(=O)CCc1ccc(O)cc1)C[C@]2(C)O` (stereo not given in full), the “viability, % of control” value was 96% [at 17.3 µM].

With `C/C=C1\[C@H](O[C@@H]2O[C@H](CO)[C@@H](O)[C@H](O)[C@H]2O)OC=C(C(=O)OC)[C@H]1CC(=O)OC[C@H]1O[C@@H](OCCc2ccc(O)cc2)[C@H](O)[C@@H](O)[C@@H]1O`, the “viability, % of control” value was 81.4% [at 17.3 µM].

Take `Nc1nc2c(c(=O)[nH]1)C[C@@H](CCc1ccc(C(=O)N[C@@H](CCC(=O)O)C(=O)O)cc1)CN2`: the Potency is 0.0092 µM (active).

With `COc1cccc2c1CCC[C@H]2CN(C)CCc1ccc2ccoc2c1`, the Potency is 23.1 µM (active).
